Data on 92 compounds can be found in PubChem BioAssay AID463173 (ICCB-Longwood Screening Facility, Harvard Medical School, 2010).

SMILES strings stand for the structures. About 4,300 (8.3%) of roughly 52,000 compounds were called active. Rule as the data show it: active = survival mostly below about 52% (no sharp cut-off); inactive = mostly above about 56%. The entries come from a sample that favours actives as a whole.

This experiment deals with DeltatarO mutant. In words: growth inhibition of S. aureus wild type versus tarO mutant, primary screen, teichoic acid synthesis inhibitors, RN4220, OD600 (AID 463173). To be noted: OD600, 18 h, stronger effect = lower value, screened at 18.75 µg/mL (by protocol).
Consider `Cc1cc(C)cc(NCc2nnc3n2CCCCC3)c1`, for which the survival was 89% (inactive).

In the case of `CCOC(=O)c1c(NC(=O)c2ccccc2C)sc2c1CCCC2`, the survival is 12% (active). Regarding `CC(C)N(C(=O)CSc1nnc(Cn2nnc3ccccc32)n1C)C(C)C`, the survival was 81% (inactive). For `COC(=O)c1ccccc1NC(=O)N(Cc1ccc(C)cc1)Cc1cccn1-c1nnc(N2CCCC2=O)s1`, the survival was 123% (inactive). For `CCN(CC)C(=O)c1sc2c(c1C)c(=O)n(-c1ccc(C)c(C)c1)c(=O)n2CC(=O)Nc1ccc(F)cc1`, the survival was 92% (inactive). Turning to `CCc1ccc(-c2nc(CS(=O)CC(=O)NCCc3ccc(C)cc3)c(C)o2)cc1` (configuration not stated), the survival is 89% (inactive). For the compound `COc1cccc(-c2nc(-c3ccc(-c4ccccc4)nc3OC)no2)c1`, the survival was 10% (active). On to `COc1ccc(C)c2sc(NC(=O)c3ccc(S(=O)(=O)N4CCCCC4)cc3)nc12`, for which the survival is 92% (inactive). Under `COc1ccc(F)cc1S(=O)(=O)Nc1cccc(-c2ccc(N3CCC(C)CC3)nn2)c1` stands 109% (inactive); under `O=C(NC1CCCC1)c1c[nH]c2ccc(S(=O)(=O)Nc3cccc(C(F)(F)F)c3)cc2c1=O`, 16% (active); under `COC(=O)c1ccccc1NC(=O)c1nc(SCc2ccccc2C)ncc1Cl`, 79% (inactive).

Turning to `CCn1cc(C(=O)OCC(=O)Nc2ccc(C)c(Cl)c2)c(=O)c2ccc(C)nc21`, the survival was 63% (active).

Regarding `COc1ccccc1N1CCN(C(=O)CSc2nc3ccccc3nc2Cc2ccccc2)CC1`, the survival is 101% (inactive). Under `Cc1ccc(C(=O)Nc2ccc3oc(-c4cccnc4)nc3c2)cc1` stands 83% (inactive); under `CCOc1ccc2[nH]c(=O)c(CN(Cc3cccnc3)S(=O)(=O)c3ccccc3)cc2c1`, 86% (inactive); under `Cc1ccc(S(=O)(=O)Nc2cccc(-c3ccc(N4CCC(C)CC4)nn3)c2)s1`, -1% (active). Under `O=C(NCc1cccs1)c1ccc2c(c1)sc1nc(-c3ccc(F)cc3)cn12` stands 71% (inactive); under `CCOC(=O)C1CCN(C(=O)CSc2c3c(nc4ccc(Cl)cc24)CCCC3)CC1`, 39% (active). As for `Cc1ccc(CNC(=O)c2ccc3c(c2)CCN3S(=O)(=O)c2ccc(Br)cc2)cc1`, the figure is 80% (inactive); as for `CCCCOC(=O)c1ccc(OC(=O)c2sc3ncn(Cc4ccccc4Cl)c(=O)c3c2C)cc1`, 90% (inactive).

As to `Cc1ccccc1-c1noc(C(C)NC(=O)c2ccco2)n1` (configuration not stated), the survival was 79% (inactive).

As for `Cc1ccc2c(c1)C(c1ccc(F)cc1)N(C(=O)C(C)C)CC(=O)N2` (configuration not stated), the survival was 82% (inactive). As for `Cc1cc(C)cc(-n2c(SCC(=O)Nc3ccc4c(c3)OCCO4)nc3c([nH]c4ccccc43)c2=O)c1`, the survival was 126% (inactive). `Cc1ccc(C)c(OCCn2c(C3CC(=O)N(Cc4ccc(F)cc4)C3)nc3ccccc32)c1` (configuration not stated): the survival was 0% (active). On to `Cc1ccc2onc(CC(=O)N3CCN(c4ccc(Cl)cc4)CC3)c2c1`, for which the survival is 30% (active).

Turning to `O=C(NCCc1ccccc1)c1ccc2c(c1)N(Cc1ccc(Cl)cc1)C(=O)c1ccccc1S2(=O)=O`, the survival is 89% (inactive). As for `CN(C)c1ccc(-c2nc3cnccn3c2Nc2cccc(C(F)(F)F)c2)cc1`, the survival was 83% (inactive). As for `COc1ccc(S(=O)(=O)c2c(C)c(NS(=O)(=O)c3ccccc3)cc(C)c2O)cc1`, the survival is 67% (inactive). Consider `O=C(NC1CCCCC1)C(c1ccc(O)c(O)c1)N(C(=O)Cn1nnc2ccccc21)C1CCCCC1` (configuration not stated), for which the survival was 99% (inactive). In the case of `CN(C)c1ccc(CNS(=O)(=O)c2csc(C(N)=O)c2)cc1`, the survival was 60% (inactive).

In the case of `O=C(CSc1nc2c([nH]c3ccccc32)c(=O)n1-c1ccccc1)c1ccc(Cl)cc1`, the survival was 92% (inactive). Under `O=C(Nc1ccc(OC(F)(F)F)cc1)c1noc2c1CCCC2` stands 65% (inactive). As for `O=C(CSc1c2c(nc3ccccc13)CCC2)Nc1ccc(F)cc1`, the survival is 127% (inactive).

With `CC1CCN(S(=O)(=O)c2ccc3c(c2)CCN3C(=O)Nc2ccc(Br)cc2F)CC1`, the survival is 74% (inactive). As for `COc1cccc(C(=O)NCC(c2ccc3c(c2)OCO3)N2CCN(C)CC2)c1` (configuration not stated), the figure is 112% (inactive); as for `CCC(=O)C1=C(c2cccc([N+](=O)[O-])c2)N(C(=O)CC)n2c(nnc2-c2ccccc2)S1`, 8% (active); as for `CCOC(=O)c1c(-c2ccccc2)csc1NC(=O)c1cc(-c2cccc(OC)c2)on1`, 43% (active).

`Cc1ccc2nc(Cl)c3cc(C(=O)N4CCCC(C)C4)sc3c2c1` (configuration not stated): the survival was -7% (active). For the compound `Cc1ccc(C(=O)c2oc3ccccc3c2NC(=O)c2cc(=O)c3ccccc3o2)cc1`, the survival was 57% (inactive). For `Cc1nc(-c2ccc(S(=O)(=O)NCc3ccc(N(C)C)cc3)cc2)co1`, the survival was 83% (inactive).

As to `COc1ccc(NC(=O)c2sc3nc(-c4ccc(OC)cc4)cc(C(F)(F)F)c3c2N)cc1`, the survival is 56% (inactive). As for `CCCCSC1=NC(C)(C)CC(C)O1` (configuration not stated), the survival is 79% (inactive). On to `Cc1ccc(/C=C/c2onc(C)c2S(=O)(=O)N2CCC(C(=O)N3CCC(N(C)C(C)C)CC3)CC2)cc1`, for which the survival is 67% (inactive).

`O=C(Cn1c(=O)n(-c2ccc(Cl)cc2)c(=O)c2c3c(sc21)CCC3)c1ccc(F)cc1`: the survival is 51% (inactive).

In the case of `Cn1cnc(S(=O)(=O)N2CCCC(C(=O)NCc3ccc(F)cc3)C2)c1` (configuration not stated), the survival is 55% (inactive). Under `CCC(=O)N1CCc2cc(Br)cc(S(=O)(=O)NCc3ccccc3)c21` stands 66% (inactive).

`O=C(CCn1cnc2onc(-c3ccc(F)cc3)c2c1=O)Nc1cccc(C(F)(F)F)c1`: the survival was 96% (inactive). With `Cn1cc(CCCC(=O)NCc2ccccc2Cl)c2ccccc21`, the survival is 75% (inactive). Take `CCOC(=O)c1cnc2c(C)cc(C)cc2c1Nc1ccc(OCc2ccccc2)cc1`: the survival was 17% (active). As to `Cc1noc(/C=C/N(C)C)c1S(=O)(=O)N1CCCC(C(=O)Nc2cccc(F)c2)C1` (configuration not stated), the survival is 90% (inactive).

`COc1ccccc1CNC(=O)NCc1noc2ccc(C)cc12`: the survival is 56% (inactive). For `O=C(NC1=NCCS1)c1ccccc1`, the survival was 101% (inactive). Take `COc1ccccc1C(=O)Nc1nnc2n1CCS2`: the survival is 69% (inactive). `Cc1cccc(C(=O)Nc2nnc(S(=O)(=O)N(C)Cc3ccc(Cl)cc3)s2)c1`: the survival was 95% (inactive). Consider `CC1(C)CC(=O)c2cc(C(=O)NC(C)(C)C)c(=O)n(-c3ccccc3)c2C1`, for which the survival is 39% (active).

With `CCOc1ccccc1NS(=O)(=O)c1c(C)nc2sccn2c1=O`, the survival was 63% (inactive). Take `C/C=C(\C)C(=O)OC1c2c(ccc3ccc(=O)oc23)OC(C)(C)C1OC(C)=O` (configuration not stated): the survival is 60% (inactive). Under `O=C(N/N=C/c1ccc(F)cc1)c1ccc(NC(=O)C2CC2)cc1` stands 105% (inactive); under `COCCN=Cc1c(NCCOC)nc2ccccn2c1=O`, 103% (inactive); under `CCN1CCN(c2ncc3c(n2)CCN(Cc2cc(Br)cs2)C3)CC1`, 6% (active). Regarding `COC(=O)c1cc(OC)c(OC)cc1NC(=O)c1ccc2c(c1)CCN2S(=O)(=O)c1ccccc1`, the survival is 66% (inactive). Consider `CCOc1ccc(NC(=O)CCc2c(C)nc3cc(-c4ccccc4OC)nn3c2C)cc1`, for which the survival was 53% (active). For `CC(C)C(=O)Nc1ccc(N2CCN(C(=O)c3ccccc3)CC2)cc1`, the survival was 101% (inactive). Regarding `O=C1c2oc3ccccc3c(=O)c2C(c2cccc(O)c2)N1Cc1ccc(F)cc1` (configuration not stated), the survival is 77% (inactive).

On to `O=C(CSc1nccn1Cc1ccc(Cl)cc1)NC1CCCC1`, for which the survival was 83% (inactive).

Regarding `CCSc1nnc2c(n1)OC(c1ccc(C)cc1)N(C(C)=O)c1ccccc1-2` (configuration not stated), the survival was 55% (inactive).

For `COc1ccc(-c2nc(-c3ccccc3)c(-c3ccc(O)cc3)[nH]2)cc1`, the survival is 1% (active). As for `Cc1ccc(-c2cc(C(=O)Oc3ccc(C#N)cc3)no2)cc1C`, the figure is 50% (inactive); as for `CCN1CCN(CCCNC(=O)c2cc3c(s2)-c2c(C)cccc2OC3)CC1`, 102% (inactive).

As to `O=C(CC1C(=O)N(c2ccccc2)C(=O)N1CCC1=CCCCC1)Nc1ccc(F)cc1` (configuration not stated), the survival is 48% (inactive). As for `COc1ccc(N2CCN(CCCNC(=O)c3cc(Nc4ccccc4OC)nc4ccccc34)CC2)cc1`, the figure is 62% (inactive). Take `O=S(=O)(Nc1ccc(-c2ccc(N3CCCC3)nn2)cc1)c1ccc(C(F)(F)F)cc1`: the survival was 72% (inactive). As for `Cc1cc(C)c2c(c1)c(C)cc1nnc(SCC(=O)c3ccc(F)cc3)n12`, the figure is 63% (inactive); as for `COc1ccccc1-c1nnc2n(CCc3ccccc3)c(=O)c3ccccc3n12`, 69% (inactive). On to `Cc1nc2ccn(Cc3ccco3)c(=O)c2cc1C(=O)NCc1ccccc1F`, for which the survival was 86% (inactive). As for `COCCNC(=O)c1sc2ncccc2c1-n1c(C)ccc1C`, the figure is 98% (inactive); as for `COC(=O)Cn1c(=NC(=O)c2ccc3c(c2)OCCO3)sc2ccccc21`, 97% (inactive); as for `O=C(CSc1nncn2c1cc1occc12)Nc1ccc(F)c(Cl)c1`, 65% (inactive). Take `COc1ccc(OC)c(NCc2cccn2-c2nnc(N3CCCCC3)s2)c1`: the survival was 93% (inactive). As to `CCC1CN(C(=O)N2CCC(C(=O)NCCc3ccc(OC)c(OC)c3)CC2)c2ccccc2O1` (configuration not stated), the survival was 74% (inactive).

With `CCc1ccc(-n2nc(C)c3c(C(=O)Nc4cccc(C(F)(F)F)c4)cc(C)nc32)cc1`, the survival was 20% (active). As for `Cc1ccc(-c2cn3c(n2)sc2cc(C(=O)NC4CCCCC4)ccc23)cc1`, the survival was 68% (inactive). For the compound `CCN(CC)CCOC(=O)c1ccc(NC(=O)c2cc3c(s2)-c2ccccc2OC3)cc1`, the survival is -7% (active). As to `COc1cc(C(=O)N2CCC(c3nc4ccccc4o3)CC2)cc(OC)c1OC`, the survival was 91% (inactive). As to `CCOc1cc(C)c(C(C)C)cc1S(=O)(=O)n1ccnc1CC`, the survival was -3% (active). Regarding `COc1ccccc1CNC(=O)c1sc2nc3n(c(=O)c2c1C)CCC3`, the survival was 103% (inactive). Consider `CC1CCCCN1c1nc(-c2ccc(C(C)(C)C)cc2)nc2ccccc12` (configuration not stated), for which the survival is 3% (active).

On to `Cc1c(C(=O)OCCOc2ccccc2)[nH]c2c1C(=O)CC(c1ccccc1Cl)C2` (configuration not stated), for which the survival was 80% (inactive).

On to `CCCCn1cc(S(=O)(=O)c2ccc(CC)cc2)c(=O)c2cc(F)c(N3CCCC(C)C3)cc21` (configuration not stated), for which the survival is 115% (inactive). Under `CCN(CC)c1ccc(NC(=O)C(NS(=O)(=O)c2cccs2)C(C)C)c(C)c1` (configuration not stated) stands 141% (inactive). Consider `COc1ccc(N(C(=O)c2ccc(OC)c(OC)c2)S(=O)(=O)c2ccc(Cl)cc2)cc1`, for which the survival is 80% (inactive). Under `CCN(CC)C(=O)c1ccccc1C` stands 48% (active).
